“And” between values parts separate entries of the source, which are not always exact repeats. Identical values can stand only once. Screen size: about 420,000 compounds; about 540 (0.13%) were called active. Cut-off read from the data, not from the text of the source: active = activity change below about -50%; inconclusive = mostly about -30% to -49%; inactive = weaker than that. For the sample, actives were picked, then their nearest neighbours and some compounds at random. A structure can be active in one record and inactive in another.
What follows are compounds tested against Phosphatidylinositol 4-kinase type 2-alpha (Homo sapiens) (UniProt Q9BTU6) (assay: qHTS for small molecular inhibitors of PI4K2A). Conditions: purified PI4K2A, ADP-Glo luminescence, 1 h; at 76.9 µM, stronger effect = lower value.
Procedure, shortened: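 Compounds are screened against recombinant PI4K2A using PI as substrate and ATP, the latter dispensed at 300 microM. Reactions run one hour at ambient temperature before ADP-Glo detection; full inhibition defined by wells lacking enzyme.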
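Note: -100% = wells without enzyme as full effect.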

Sequence of Phosphatidylinositol 4-kinase type 2-alpha (Homo sapiens) (Q9BTU6 whole entry, looked up): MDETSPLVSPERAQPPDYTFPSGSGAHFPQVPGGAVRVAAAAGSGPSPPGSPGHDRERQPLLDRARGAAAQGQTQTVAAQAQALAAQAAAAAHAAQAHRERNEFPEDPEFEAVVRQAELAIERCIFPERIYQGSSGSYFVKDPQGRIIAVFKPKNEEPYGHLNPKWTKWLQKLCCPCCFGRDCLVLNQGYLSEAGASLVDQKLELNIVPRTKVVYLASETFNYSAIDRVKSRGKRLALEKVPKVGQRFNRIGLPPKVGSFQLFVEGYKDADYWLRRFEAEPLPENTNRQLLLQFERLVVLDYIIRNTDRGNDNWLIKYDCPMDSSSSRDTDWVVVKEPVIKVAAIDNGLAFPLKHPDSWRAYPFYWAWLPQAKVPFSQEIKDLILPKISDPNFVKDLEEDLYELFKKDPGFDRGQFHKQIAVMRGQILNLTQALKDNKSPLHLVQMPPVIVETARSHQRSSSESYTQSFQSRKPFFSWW

Row | SMILES | activity change, negative = inhibition
1 | NC1CCN(O)C1=O (configuration not stated) | 0.196% (inactive)
2 | CCOc1ccc(NS(=O)(=O)c2ccc(N)cc2)nn1 | -1.1% (inactive)
3 | CCCCNC(=O)c1ccc2c(c1)NC(=O)C(C(C)C)N2 (configuration not stated) | -1.85% (inactive)
4 | Cc1ccc(C(=O)COC(=O)C(Cc2c[nH]c3ccccc23)NC(=O)c2ccc(Br)cc2)cc1 (configuration not stated) | 1.44% (inactive)
5 | O=C(Nc1ccc(C(=O)O)c(O)c1)c1ccccc1 | -14.9% (inactive) and -50.4% (active)
6 | Cc1cccc(-c2nnc(SCC(=O)N3CCCc4ccccc43)o2)c1 | 1.17% (inactive)
7 | CCCCOc1ccc(C(=O)Nc2cccc(-c3nc4ccccc4o3)c2C)cc1 | -4.4% (inactive)
8 | CCOc1ccc(NC(=O)CSc2c3c(nc4ccccc24)CCCC3)cc1 | -3.16% (inactive)
9 | COC(=O)/C=C(/C)N | -1.85% (inactive)
10 | COc1ccc(C2CC(=O)Nc3c2c(=O)nc2c(C)cccn32)cc1OC (configuration not stated) | -1.68% (inactive)
11 | O=C(COc1cccc(F)c1)Oc1ccc(C(=O)c2ccccc2)cc1 | -2.11% (inactive)
12 | Oc1ccc(Cn2cc[nH]c2=S)cc1 | 2.19% (inactive)
13 | COc1cc(C(=O)Nc2ccc(-n3c(C)nc4ccccc4c3=O)cc2)cc(OC)c1OC | 6.04% (inactive)
14 | CN1CC[C@H](c2c(O)cc(O)c3c(=O)cc(-c4ccccc4Cl)oc23)[C@H](O)C1 | -3.75% (inactive)
15 | O=C(Oc1ccc(-c2nc(-c3ccccn3)no2)cc1)c1ccccc1 | -59.2% (active)
16 | Cc1ccc(S(=O)(=O)c2cn(Cc3ccccc3)c3cc(N4CCCC4)c(F)cc3c2=O)c(C)c1 | 2.36% (inactive)
17 | CCN(C(=O)Cn1cc(S(=O)(=O)N2CCN(c3ccccc3F)CC2)c2ccccc2c1=O)c1ccc(C)c(C)c1 | -1.44% (inactive)
18 | CCOC(=O)c1cc2c(=O)n3ccccc3nc2n(CCCOC)c1=NC(=O)C(C)(C)Oc1ccc(Cl)cc1 | -2.85% (inactive)
19 | CCN1CCN(C(=O)N[C@@H](C(=O)N[C@@H]2C(=O)N3[C@@H]2SC(C)(C)[C@H]3C(=O)O)c2ccccc2)C(=O)C1=O | 2.58% (inactive)
20 | COC(=O)c1cc(Cl)c(NC(C)=O)cc1OC | -2.22% (inactive)
21 | CC(=O)c1ccc(NC(=O)COc2ccccc2-c2nc(-c3ccccc3)no2)cc1 | -0.609% (inactive)
22 | COc1cccc(C(=O)c2cc3ccc(O)cc3oc2=O)c1 | -61.7% (active)

Row | SMILES | activity change, negative = inhibition
23 | O=C(Cn1c(=O)n(Cc2cccs2)c(=O)c2cccnc21)Nc1ccc(F)cc1 | -2.3% (inactive)
24 | Cn1c(=O)c2c(-c3ccccc3Br)n(Cc3ccccc3)cc2n(C)c1=O | -1.93% (inactive)
25 | O=C(CC1C(=O)N(c2ccccc2)C(=O)N1CCc1cccs1)Nc1ccc(F)cc1 (configuration not stated) | 3.68% (inactive)
26 | CO/N=C(/C(=O)N[C@@H]1C(=O)N2C(C(=O)O)=C(Cn3nnc(C)n3)CS[C@H]12)c1csc(N)n1 | -10.8% (inactive)
27 | CCCn1ccc2c(OCC(=O)NCc3ccc(F)cc3)cccc2c1=O | 1.12% (inactive)
28 | COc1ccc(OC)c(NC(=O)CSc2nc3ccccc3nc2N2CCCCC2)c1 | 3.46% (inactive)
29 | Cc1ccc(Cl)cc1NC(=O)C(C)n1nnc2sc(-c3ccccc3)cc2c1=O (configuration not stated) | 3.33% (inactive)
30 | Cc1nnc(C(=O)NC(C)(C)c2nc(C(=O)NCc3ccc(F)cc3)c(O)c(=O)n2C)o1 | -1.36% (inactive)
31 | O=C(Nc1c(C(=O)N2CCN(c3ccc(F)cc3)CC2)oc2ccccc12)c1ccco1 | -1.83% (inactive)
32 | CCCCOc1ccc(CNC(=O)c2ccc3c(c2)N(C)C(=O)C2CCCCN32)cc1 (configuration not stated) | 1.06% (inactive)
33 | CC1=C(C(=O)OCC(C)C)C(c2ccc(OCc3ccccc3)cc2)N2C(=O)CCSC2=N1 (configuration not stated) | 5.39% (inactive)
34 | CC(C)C[C@H](NC(=O)[C@H](O)[C@H](N)Cc1ccccc1)C(=O)O | -0.0848% (inactive)
35 | COc1ccc(-c2nnc(SCC(=O)Nc3ccc(C(C)C)cc3)nc2-c2ccc(OC)c(OC)c2)cc1OC | 0.608% (inactive)
36 | CCC(C)Cn1c(O)cc2nn(-c3nc4ccccc4s3)c(=O)c-2c1C (configuration not stated) | -52% (active)
37 | Cc1ccc(Oc2c(C(F)(F)F)oc3c(CN4CCCCC4)c(O)ccc3c2=O)cc1 | -2.18% (inactive)
38 | COc1cc(C(=O)OC2CCOC2=O)c([N+](=O)[O-])cc1OC (configuration not stated) | 0.815% (inactive)
39 | CCOCCn1ccc2c(OCC(=O)NCc3ccc(C)cc3)cccc2c1=O | -5.41% (inactive)
40 | CO[C@H]1C=CO[C@@]2(C)Oc3c(C)c(O)c4c(O)c(c(/C=N/N5CCN(C)CC5)c(O)c4c3C2=O)NC(=O)/C(C)=C\C=C[C@H](C)[C@H](O)[C@@H](C)[C@@H](O)[C@@H](C)[C@H](OC(C)=O)[C@@H]1C | -8.76% (inactive)
41 | CCOc1ccccc1NC(=O)Cn1c(=O)n(-c2cccc(C)c2)c(=O)c2c1c1cc(OC)ccc1n2C | 5.68% (inactive)
42 | O=C(c1ccc2c(c1)N(Cc1ccccc1)C(=O)c1ccccc1S2(=O)=O)N1CCC(Cc2ccccc2)CC1 | -3.09% (inactive)
43 | CCc1ccc(CN(Cc2ccco2)C(=O)COc2ccc(Cl)c(C)c2)cc1 | -7.93% (inactive)
44 | CC(C)c1ccc(C2CC(=O)N3CN(C4CCCCC4)CSC3=C2C#N)cc1 (configuration not stated) | -15.6% (inactive)

Row | SMILES | activity change, negative = inhibition
45 | CCCn1c2ccccc2c2cnn(CC(=O)N(CC)c3cc(C)ccc3C)c(=O)c21 | -0.786% (inactive)
46 | Cc1nonc1C(=O)N/N=C/c1ccc(O)cc1 | -107% (active)
47 | CC(C)Oc1ccc(/C=N/NC(=O)c2nnn(-c3nonc3N)c2CN(C)C2CCCCC2)cc1 | -0.0382% (inactive)
48 | CCC(=O)Nc1ccccc1-c1nc2ccccc2n(CC(=O)Nc2ccc(C)c(C)c2)c1=O | 0.486% (inactive)
49 | CC(C)(C)c1ccc(C(=O)NCC(c2ccc(Cl)cc2)N2CCOCC2)cc1 (configuration not stated) | 1.67% (inactive)
50 | COc1cccc(-c2cc(C(=O)Nc3ccc(C)cc3)[nH]n2)c1 | -3.12% (inactive)
51 | Nc1ccc2c3c(cccc13)C(=O)NC2=O | -1.25% (inactive)
52 | CCOc1ccc(NC(=O)Cn2c(=O)n(CCCC(=O)NCc3ccc4c(c3)OCO4)c(=O)c3ccccc32)cc1 | -1.29% (inactive)
53 | O=C(NCC(c1cccnc1)N1CCc2ccccc21)c1cccc(C(F)(F)F)c1 (configuration not stated) | -0.743% (inactive)
54 | C=CC(=O)Nc1ccc(Nc2ccnc(Nc3ccc(N4CCN(C)CC4)cc3)n2)cc1 | -9.48% (inactive)
55 | COc1ccc2c(c1)c(C(=O)N/N=C/c1cccs1)c(C)n2C | -1.53% (inactive)
56 | COc1cccc(/C=N/NC(=O)C(=O)N2CCCC2)c1 | -2.13% (inactive)
57 | COc1ccc(CNC(=O)c2cc3cccc(OC)c3oc2=O)cc1 | 3.69% (inactive)
58 | O=C1CSC(=S)N1/N=C/c1ccc(O)c([N+](=O)[O-])c1 | -62.1% (active)
59 | O=C(NCc1ccc(F)cc1)c1ccc(Cn2c(SCc3ccc(F)cc3)nc3cccnc32)cc1 | -1.71% (inactive)
60 | CC1(C)OC[C@@H](COC(=O)CCc2ccc(OC[C@@H](O)CNCCNC(=O)N3CCOCC3)cc2)O1 | 2.53% (inactive)
61 | CN(C)c1cc2c(Nc3ccc4c(cnn4Cc4ccccc4)c3)ncnc2cn1 | -9.09% (inactive)
62 | Cc1[nH][nH]c(=O)c1C(c1ccc(-c2ccc(Cl)cc2)o1)c1c(C)[nH][nH]c1=O | -14% (inactive)
63 | COc1ccc(/C=C/c2nc(C#N)c(NCc3ccc(F)cc3)o2)cc1OC | 3.37% (inactive)
64 | CC1=NN(c2ccc(Cl)c(C(=O)O)c2)C(=O)/C1=C/c1ccc(-c2ccccc2[N+](=O)[O-])o1 | -58.6% (active)
65 | CCOC(=O)c1c(C)[nH]c(C)c1S(=O)(=O)NCC(=O)NCc1cccc(C)c1 | -4.08% (inactive)
66 | CCC(=O)Nc1cccc(-c2nc3cc(C)ccc3o2)c1 | -9.07% (inactive)

Row | SMILES | activity change, negative = inhibition
67 | Cc1[nH][nH]c(=O)c1C(c1ccc2c(c1)OCO2)c1c(C)[nH][nH]c1=O | -66.9% (active)
68 | COc1cccc(C(=O)Nc2ccc(N3CCCC3)cc2)c1 | -68.3% (active)
69 | COc1ccc(-c2cn3c(n2)sc2cc(C(=O)Nc4ccccc4F)ccc23)cc1 | -4.68% (inactive)
70 | Cc1nn2c(=O)cc(COC(=O)c3cccc(NC(=O)COc4ccccc4Cl)c3)nc2s1 | 3.91% (inactive)
71 | CC1(C)S[C@@H]2[C@H](N=CN3CCCCCC3)C(=O)N2[C@H]1C(=O)O | -3.84% (inactive)
72 | O=C1Cc2cc(S(=O)(=O)Nc3ccc(OC(F)(F)F)cc3)cc3c2N1CCC3 | -2.44% (inactive)
73 | Nc1ccc2nc3c(=O)[nH]c(=S)[nH]c3nc2c1 | -58.2% (active)
74 | Cc1ccc(C(=O)NCCSc2c(C)[nH]c3ccccc23)cc1C | -0.18% (inactive)
75 | CCOc1ccc(C(NC(=O)c2cc(OC)c(OC)c(OC)c2)c2cc(Cl)c3cccnc3c2O)cc1 (configuration not stated) | -3.07% (inactive)
76 | CCOC(=O)c1ccc(-c2ccc(/C=C(\C#N)C(=O)Nc3ccc(OCC)cc3)o2)cc1 | -0.67% (inactive)
77 | NNC(=O)c1cnn(-c2ccccc2)c1C(F)(F)F | 3.06% (inactive)
78 | COc1ccc(C(=O)NCC(c2ccc(N(C)C)cc2)N2CCc3ccccc32)c(OC)c1 (configuration not stated) | 0.413% (inactive)
79 | Cc1cc(C)c(NC(=O)CN2C(=O)c3cccnc3Oc3ccc(Cl)cc32)c(C)c1 | -3.1% (inactive)
80 | CCC(C(=O)Nc1cccc(-c2nc3cccnc3s2)c1C)c1ccccc1 (configuration not stated) | 6.98% (inactive)
81 | CCS(=O)(=O)N1CCc2cc(C(=O)NCc3ccc(OC)cc3)ccc21 | -0.384% (inactive)
82 | Cc1ccc(CCNC(=O)c2ccc3c(c2)N(Cc2cc(C)ccc2C)C(=O)c2ccccc2S3=O)cc1 (configuration not stated) | 3.89% (inactive)
83 | O=C(O)c1ccc(-n2cccc2)cc1O | 1.97% (inactive)
84 | CN(C)c1cccc(C(=O)Nc2nc3ccc(S(=O)(=O)NC(C)(C)C)cc3s2)c1 | 0.225% (inactive)
85 | CCN(CCCNC(=O)c1ccc(Sc2ccc(C)cc2)c(NC(C)=O)c1)c1cccc(C)c1 | 2.25% (inactive)
86 | COC(=O)CN1C(=O)CSc2ccc(S(=O)(=O)Nc3cc(C)ccc3C)cc21 | -1.14% (inactive)
87 | CCc1ccc(/C=N/NC(=O)c2nnn(-c3nonc3N)c2CN2CCc3ccccc32)cc1 | 2.23% (inactive)
